The panel holds about 83,000 compounds, 20% with a hit somewhere; the sample as a whole holds those more often.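 Step 1: grow cells in 96-well plates. Step 2: add test compound at a single concentration. Step 3: incubate 48 h. Step 4: record percent growth.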 Active and inactive are the calls of the source. How the source made its calls: active means growth percent below 10; inactive means the rest.
Assays:
Assay in all cases: NCI-60 one-dose screen, 48 h (100 = growth as untreated, 0 = no growth, -100 = all killed)
Details in all cases: 10 µM unless noted
HCT-15 colon = tested on: HCT-15 colon
HT29 colon = tested on: HT29 colon
SNB-75 CNS = tested on: SNB-75 CNS
SNB-19 CNS = tested on: SNB-19 CNS
U251 CNS = tested on: U251 CNS
PC-3 prostate = tested on: PC-3 prostate
SK-MEL-5 melanoma = tested on: SK-MEL-5 melanoma
UACC-62 melanoma = tested on: UACC-62 melanoma
LOX IMVI melanoma = tested on: LOX IMVI melanoma
SK-MEL-28 melanoma = tested on: SK-MEL-28 melanoma

Measured: growth

Cc1cc2c(F)c(Oc3ncnn4cc(OC[C@@H](C)OC(=O)[C@H](C)N)c(C)c34)ccc2[nH]1
active: HT29 colon 6.32% | UACC-62 melanoma 2.73%
inactive: HCT-15 colon 38.6% | SNB-75 CNS 55.6% | SNB-19 CNS 51.8% | U251 CNS 44.8% | PC-3 prostate 54.5% | SK-MEL-5 melanoma 42.6% | LOX IMVI melanoma 26.5% | SK-MEL-28 melanoma 10.5%

COC(=O)[C@]12CC[C@@H](C)[C@H](C)[C@@H]1C1=CC[C@@H]3[C@@]4(C)C(c5cnco5)=C[C@@](C)(CO)C4=CC[C@@]3(C)[C@]1(C)CC2
inactive: HCT-15 colon 29.8% | HT29 colon 26.6% | SNB-75 CNS 77.1% | SNB-19 CNS 65.7% | U251 CNS 61.8% | PC-3 prostate 12.6% | SK-MEL-5 melanoma 47.2% | UACC-62 melanoma 65.3% | LOX IMVI melanoma 67.7% | SK-MEL-28 melanoma 66.7%

CC(C)=CCc1cc2c(cc1O)C1=C(C(=O)C3=C(NCCS3(=O)=O)C1=O)C(C=C(C)C)O2 (stereo not given)
inactive: HCT-15 colon 39.8% | HT29 colon 47.9% | SNB-75 CNS 71.4% | SNB-19 CNS 31.7% | PC-3 prostate 16.4% | UACC-62 melanoma 28.2% | SK-MEL-28 melanoma 24.3%
active: U251 CNS 1.89% | SK-MEL-5 melanoma 5.34% | LOX IMVI melanoma 4.56%

O=c1[nH]c([C@@H]2CCCN2)nc2c1oc1ccc(Cl)cc12
active: SNB-75 CNS 7.8%
inactive: HCT-15 colon 66.3% | HT29 colon 43.9% | SNB-19 CNS 74.8% | U251 CNS 42.6% | PC-3 prostate 58% | SK-MEL-5 melanoma 51.2% | UACC-62 melanoma 78.5% | LOX IMVI melanoma 39% | SK-MEL-28 melanoma 78.8%

O=C(NOCCO)c1cc(CN2OCCCC2=O)c(F)c(F)c1Nc1ccc(I)cc1F
inactive: HCT-15 colon 50.6% | SNB-75 CNS 71.5% | SNB-19 CNS 51.8% | U251 CNS 40.6% | PC-3 prostate 99.3% | SK-MEL-5 melanoma 45.7% | LOX IMVI melanoma 19.4%
active: HT29 colon 8.15% | UACC-62 melanoma 4% | SK-MEL-28 melanoma 3.09%

CCCCCCCCCNCCCCCCCCC
active: HT29 colon 0.373%
inactive: HCT-15 colon 32.4% | SNB-75 CNS 67.2% | SNB-19 CNS 82.2% | U251 CNS 49% | PC-3 prostate 59.4% | SK-MEL-5 melanoma 54.1% | UACC-62 melanoma 83.2% | LOX IMVI melanoma 41.9% | SK-MEL-28 melanoma 43.5%

COc1cc(CCc2cc(NC(=O)c3ccc(N4C[C@@H](C)N[C@@H](C)C4)cc3)n[nH]2)cc(OC)c1
inactive: HCT-15 colon 53.5% | SNB-19 CNS 83.4% | U251 CNS 45.2% | PC-3 prostate 47.2% | SK-MEL-5 melanoma 17.3% | UACC-62 melanoma 45.4% | SK-MEL-28 melanoma 35.7%
active: HT29 colon 4.25% | SNB-75 CNS 6.83% | LOX IMVI melanoma -30.9%

COc1cc2ncnc(Nc3ccc(F)c(Cl)c3)c2cc1NC(=O)/C=C/CN1CCCCC1
active: HCT-15 colon -49.7% | HT29 colon -63.4% | SNB-75 CNS -97.8% | SNB-19 CNS -47.5% | U251 CNS -77.1% | PC-3 prostate -58.3% | SK-MEL-5 melanoma -99.8% | UACC-62 melanoma -84.3% | LOX IMVI melanoma -90.2% | SK-MEL-28 melanoma -85.5%

CCCCCCCCCCCC[n+]1ccccc1
inactive: HCT-15 colon 39.4% | SK-MEL-28 melanoma 21.4%
active: HT29 colon 1.53% | SNB-75 CNS 0.831% | SNB-19 CNS 8.57% | U251 CNS -0.664% | PC-3 prostate -38.2% | SK-MEL-5 melanoma -95.3% | UACC-62 melanoma -41.9% | LOX IMVI melanoma -40.9%

CCc1cc2c(c3ccc(C(=O)CBr)cc13)CCCC2
inactive: HCT-15 colon 101% | HT29 colon 91.7% | SNB-75 CNS 91.5% | SNB-19 CNS 108% | U251 CNS 95.1% | PC-3 prostate 96% | SK-MEL-5 melanoma 106% | UACC-62 melanoma 91.8% | LOX IMVI melanoma 93.3% | SK-MEL-28 melanoma 108%

Nc1cc(C(F)(F)F)c(-c2cc(N3CCOCC3)nc(N3CCOCC3)n2)cn1
active: HCT-15 colon -10% | HT29 colon -29.2% | SNB-75 CNS -69% | SNB-19 CNS 0.838% | U251 CNS -2.08% | PC-3 prostate -10.4% | SK-MEL-5 melanoma -75.5% | UACC-62 melanoma -72.7% | LOX IMVI melanoma -44.6% | SK-MEL-28 melanoma -47.5%

O=C(CNc1nc(-c2ccc(Cl)cc2)cs1)Nc1ccc(-c2nc3ccccc3s2)cc1
inactive: HCT-15 colon 110% | HT29 colon 108% | SNB-75 CNS 77.8% | SNB-19 CNS 98.2% | U251 CNS 91.6% | PC-3 prostate 90.7% | SK-MEL-5 melanoma 87.7% | UACC-62 melanoma 91.9% | LOX IMVI melanoma 95.6% | SK-MEL-28 melanoma 111%

Clc1ccc2c(NCCNc3nc(N4CCCC4)nc4ccccc34)ccnc2c1
inactive: SNB-75 CNS 12.5% | SNB-19 CNS 25.1% | PC-3 prostate 21.9%
active: HCT-15 colon -34.5% | HT29 colon -27.2% | U251 CNS -44% | SK-MEL-5 melanoma -97.1% | UACC-62 melanoma -56.6% | LOX IMVI melanoma -85.7% | SK-MEL-28 melanoma -54.2%

COCC(=O)NC/C=C/c1ccc2ncnc(Nc3ccc(Oc4ccc(C)nc4)c(C)c3)c2c1
active: UACC-62 melanoma 7.95%
inactive: HCT-15 colon 33.3% | HT29 colon 12.2% | SNB-75 CNS 57.2% | SNB-19 CNS 77.9% | U251 CNS 62.9% | PC-3 prostate 74.1% | SK-MEL-5 melanoma 13.1% | LOX IMVI melanoma 31.7% | SK-MEL-28 melanoma 12.2%

O=S1(=O)OC(c2ccc(O)c(Cl)c2)(c2ccc(O)c(Cl)c2)c2ccccc21
inactive: HCT-15 colon 102% | HT29 colon 123% | SNB-75 CNS 78.4% | SNB-19 CNS 103% | U251 CNS 111% | PC-3 prostate 77.8% | SK-MEL-5 melanoma 95.9% | UACC-62 melanoma 99.5% | LOX IMVI melanoma 100% | SK-MEL-28 melanoma 114%

Cc1cc(C(=O)Nc2cc(Oc3ccc4nc(NC(=O)C5CC5)cn4n3)ccc2C)n(C)n1
inactive: HCT-15 colon 44.1% | SNB-19 CNS 33.5% | U251 CNS 13.3% | PC-3 prostate 49.8% | SK-MEL-5 melanoma 23.6%
active: HT29 colon 4.61% | SNB-75 CNS 7.99% | UACC-62 melanoma -16.9% | LOX IMVI melanoma -20.1% | SK-MEL-28 melanoma 0.461%

COC(=O)[C@H](Cc1ccccc1)NC(=O)[C@@H](OC)[C@@H]1Cc2cc3cc(OC4CC(OC5CC(O)C(O)C(C)O5)C(O)C(C)O4)c(C)c(O)c3c(O)c2C(=O)[C@H]1OC1CC(OC2CC(OC3CC(C)(O)C(O)C(C)O3)C(O)C(C)O2)C(O)C(C)O1 (stereo not given in full)
active: HCT-15 colon 5.61% | HT29 colon 4.24% | SNB-75 CNS -86.8% | SNB-19 CNS 4.82% | U251 CNS 2.62% | PC-3 prostate -9.57% | SK-MEL-5 melanoma -78% | UACC-62 melanoma -56.6% | LOX IMVI melanoma -18.2% | SK-MEL-28 melanoma -27%

Cc1nc(Nc2n[nH]c3c2CN(C(=O)N[C@H](CN(C)C)c2ccccc2)C3(C)C)c2sccc2n1
active: HT29 colon -29.6% | SNB-75 CNS -80% | SNB-19 CNS 0.125% | U251 CNS -22.7% | PC-3 prostate -10% | SK-MEL-5 melanoma -84.9% | UACC-62 melanoma -87% | LOX IMVI melanoma -41.3% | SK-MEL-28 melanoma -33.7%
inactive: HCT-15 colon 20%

CN(C[C@@H]1COCCO1)S(=O)(=O)Nc1ccc2ccc3ncc(-c4cnn(C)c4)cc3c(=O)c2c1
inactive: HCT-15 colon 26% | HT29 colon 51.3% | SNB-75 CNS 13.6% | SNB-19 CNS 80.7% | U251 CNS 37.4% | PC-3 prostate 45.6% | SK-MEL-5 melanoma 36% | UACC-62 melanoma 36.2% | LOX IMVI melanoma 30.1% | SK-MEL-28 melanoma 59.7%

CC(C)[C@@H]1CC[C@]2(CO2)[C@@H]2C(=O)OCC(C(=O)O)=C[C@H]21
inactive: SNB-75 CNS 20.7% | PC-3 prostate 22.5%
active: HCT-15 colon 0.806% | HT29 colon -1.49% | SNB-19 CNS 1.78% | U251 CNS 1.81% | SK-MEL-5 melanoma -42.8% | UACC-62 melanoma -67.1% | LOX IMVI melanoma -31.2% | SK-MEL-28 melanoma -73.4%

C=CC(=O)N1CCC[C@H](n2c(=O)n(-c3ccc(Oc4ccccc4)cc3)c3c(N)ncnc32)C1
inactive: HCT-15 colon 98.3% | HT29 colon 68.9% | SNB-75 CNS 113% | SNB-19 CNS 79.1% | U251 CNS 89.2% | PC-3 prostate 87.9% | SK-MEL-5 melanoma 94.1% | UACC-62 melanoma 81.2% | LOX IMVI melanoma 72.4% | SK-MEL-28 melanoma 113%

CC/C(=C(\c1ccc(OCCN2CCCCCCC2)cc1)c1ccc(OC(=O)C2CCCCC2)cc1)c1ccc(Cl)cc1
inactive: HCT-15 colon 94.3% | HT29 colon 86.9% | SNB-75 CNS 99.7% | SNB-19 CNS 110% | U251 CNS 98.9% | PC-3 prostate 91.4% | SK-MEL-5 melanoma 102% | UACC-62 melanoma 108% | LOX IMVI melanoma 102% | SK-MEL-28 melanoma 96.3%

COC(=O)[C@]12CC[C@@H](C)[C@H](C)[C@@H]1C1=CC[C@@H]3[C@@]4(C)C(C#N)=CC(C)=C4CC[C@@]3(C)[C@]1(C)CC2
inactive: HCT-15 colon 89.5% | HT29 colon 73.7% | SNB-75 CNS 84.5% | SNB-19 CNS 96.3% | U251 CNS 87.2% | PC-3 prostate 68.9% | SK-MEL-5 melanoma 86.3% | UACC-62 melanoma 69.3% | LOX IMVI melanoma 92.1% | SK-MEL-28 melanoma 91.4%

COc1cc2ncnc3c2cc1OCCCCCN(C)Cc1ccc(Br)cc1N3
inactive: HCT-15 colon 19.5% | HT29 colon 28.9% | SNB-75 CNS 74.5% | SNB-19 CNS 88.4% | U251 CNS 68.6% | PC-3 prostate 39% | SK-MEL-5 melanoma 72.7% | UACC-62 melanoma 43.8% | LOX IMVI melanoma 32.8% | SK-MEL-28 melanoma 74.8%

CC1(C)NC(=O)c2[nH]c3c(Cl)c(Cl)ccc3c2C1C#N (stereo not given)
active: SK-MEL-5 melanoma 8.85%
inactive: HCT-15 colon 87.9% | HT29 colon 78.2% | SNB-75 CNS 75.7% | SNB-19 CNS 87.5% | U251 CNS 81.7% | PC-3 prostate 79.6% | UACC-62 melanoma 73.1% | LOX IMVI melanoma 85.5% | SK-MEL-28 melanoma 103%

Cc1cccc(Cl)c1NC(=O)c1cnc(Nc2cc(N3CCOCC3)cc(S(C)(=O)=O)c2)s1
inactive: HCT-15 colon 43.3% | SNB-19 CNS 40.5% | U251 CNS 50% | PC-3 prostate 44.3% | SK-MEL-5 melanoma 57.9% | UACC-62 melanoma 41.3% | SK-MEL-28 melanoma 52.6%
active: HT29 colon -68% | SNB-75 CNS -50.1% | LOX IMVI melanoma -58.4%

Reference: PubChem BioAssay (NCI)
